# Source: PubChem BioAssay
# NS1 function inh = qHTS Assay for Inhibitors of Influenza NS1 Protein Function | 270,000 tested, 0.4% active | AID 2326, 2010 | Potency, µM (series often up to 46.1 µM), for inactives: at the top dose activity, positive = more growth; calls by dose curve; also: potency is read from the fitted curve at half-maximal effect; actives are rising curves; nearly all actives have a fitted effect of over 50% in size
#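 Recovery from NS1-induced slow growth read by OD600 in budding yeast switched to galactose assay medium (pH 6.0, -URA) at 1:100 dilution. Compound 23 nl per well; the matching strain lacking NS1 serves as control.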
# Shiga toxin inh = A qHTS for Small Molecule Inhibitors of Shiga Toxin; Vero cells, Shiga toxin protein synthesis inhibition reporter; inhibition, % at 38.7 µM; 290,000 tested, 9.2% active; in the data active = inhibition mostly above about 28%, no sharp cut-off; inactive = mostly below about 43%; also: 0% is about no effect
# Pf growth 96h = Primary qHTS for delayed death inhibitors of the malarial parasite plastid, 96 hour incubation; 320,000 tested, 6.9% active; P. falciparum luciferase reporter growth, 96 h; Potency, µM (titrated, usually from 28.7 µM), for the others: at the highest dose activity change, negative = inhibition, actives largely listed as inhibitors; also: potency is read from the fitted curve at half-maximal effect; % is scaled to controls: 0 for no effect and ±100 for the full control effect
#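 Cell-based qHTS: luciferase-tagged P. falciparum in erythrocytes (2% hematocrit, 0.05% parasitemia final) incubated with compounds for 96 hours, 37 C, 5% CO2; luciferase detection reagent then added and luminescence measured.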
# Pf growth 48h = Primary qHTS for delayed death inhibitors of the malarial parasite plastid, 48 hour incubation. P. falciparum luciferase growth in erythrocytes, 48 h. Potency, µM (series often up to 28.7 µM), inactives show at the highest dose activity change, negative = inhibition, hits mostly inhibitors. 310,000 tested, 5.9% active; also: potency is read from the fitted curve at half-maximal effect; % is scaled to controls: 0 for no effect and ±100 for the full control effect
#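 Cell-based growth assay: transgenic P. falciparum expressing firefly luciferase, cultured in red cells within RPMI 1640 containing 0.5% w/v Albumax, 24 mM bicarbonate and gentamycin. A drop in luciferase activity indicates inhibition.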
# CHX counter = Cycloheximide Counterscreen for Small Molecule Inhibitors of Shiga Toxin | cell reporter, cycloheximide protein synthesis inhibition counterscreen | max response, % | 300,000 tested, 12% active | AID 2314, 2010; in the data active = max response mostly above about 13%, no sharp cut-off; inactive = mostly below about 14%; also: read at 38.3 µM for the half of the compounds with a filed dose; 0% is about no effect
# Sm TGR block = qHTS Assay for the Inhibitors of Schistosoma Mansoni Peroxiredoxins; 360,000 tested, 3% active; AID 485364, 2010; Schistosoma mansoni thioredoxin glutathione reductase (TGR), Q962Y6; purified TGR, DTNB reduction, TNB absorbance 405 nm; Potency, µM (doses to about 114 µM), for the others: at the top dose activity change, negative = inhibition, hits mostly inhibitors; also: potency is read from the fitted curve at half-maximal effect; % is scaled to controls: 0 for no effect and ±100 for the full control effect; nearly all actives have a fitted effect of over 60% in size
#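 Kinetic colorimetric format: TGR-catalysed, NADPH-driven DTNB reduction monitored via TNB absorbance. Enzyme dispensed at 20 nM; compound exposure 15 min at room temperature before reaction start.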
# The depositor's hits bear a star; i = inactive; ? = inconclusive; · = no result shown; [ ] = another dose, or the depositor's remark. Shown are actives, neighbours in structure and some others; about 21% of the full set was active somewhere. Unless noted, calls follow the shape of the dose curve; as a rule, active = well fitted curve in the direction sought with a large enough effect; inconclusive = small, poorly fitted or top-dose-only effect, or another doubt; inactive = no such curve, though single readings can be large; an effect the other way counts as inactive or inconclusive.
SMILES,NS1 function inh,Shiga toxin inh,Pf growth 96h,Pf growth 48h,CHX counter,Sm TGR block
O=C(CN1CCN(S(=O)(=O)c2ccccc2F)CC1)Nc1ccccc1C(=O)c1ccccc1,·,13,?,?,8,12%
COc1cccc(/C=N/NC(=S)NC2CC3CC2C2C=CCC32)c1O (stereo not given),-1%,87*,1.3µM*,2.3µM*,35*,-2%
O=C(Nc1ccc2ccccc2c1)c1ccc(Cl)cc1Cl,5%,32*,i,-18%,26*,11%
O=C(N/N=C/c1c(Cl)cccc1Cl)c1ccccc1F,49%,46*,?,23%,26*,4%
O=C(Nc1cccc(Cl)c1)Nc1ccccc1C(=O)O,6%,47*,i,379%,24*,-1%
O=S1(=O)CCOCCCN1Cc1cccc(C(F)(F)F)c1,1%,-6,23%,?,-2,-22%
Nc1ccc(N=Nc2ccccc2)cc1,·,69*,457%,225%,41*,-7%
COc1ccccc1NC(=O)CCNS(=O)(=O)c1ccc2c(c1)CCN2C(=O)C1CC1,·,·,·,·,·,-1%
COc1cccc(NC(=O)Cn2c(=O)n(CCC(=O)NCc3ccccc3OC)c(=O)c3ccccc32)c1,·,·,·,·,·,2%
CC1CCCCN1Cc1ccc(N)cc1 (stereo not given),10%,10,0.1µM*,-7%,-4,0%
O=C1CCN(CCc2ccccc2)CCN1[C@H](CSc1ccc(Br)cc1)Cc1ccccc1,-52%,-5,8.3µM*,13µM*,-5,-18%
CCOc1ccc(NC(=S)N2CCC(c3ccc(C)cc3)C2)cc1 (stereo not given),2%,-8,3%,8%,-2,17%
O=C(Nc1ccc2nn(-c3ccccc3)nc2c1)c1cccs1,-48%,73*,9%,?,35*,0%
O=C(Nc1ccc(F)cc1)c1ccc2ncsc2c1,-4%,91*,153%,102%,59*,10%
CCOC(=O)N1CCN(C(=O)CSc2nnc(-c3ccc(C(C)(C)C)cc3)o2)CC1,-26%,-8,-8%,-1%,1,-7%
Cc1cc(C)c2[nH]c(=O)c(C(c3nnnn3Cc3ccc4c(c3)OCO4)N3CCC(C)CC3)cc2c1 (stereo not given),-12%,-5,·,13µM*,-2,-34%
O=C(NCc1ccc(Cl)cc1)c1ncn[nH]1,3%,-15,8%,-4%,-1,-10%
COc1ccccc1N(C(=O)c1cncc(Br)c1)c1nc(-c2ccc(C)cc2)cs1,25%,-1,7.4µM*,?,6,-6%
Cc1cccc2[nH]c(-c3ccc(NC(=O)c4ccco4)cc3)nc12,-14%,126*,0.41µM*,-45%,32*,-1%
COc1cc2oc(=O)cc(-c3ccc(-c4ccc(F)c(Cl)c4)cc3)c2c(OC)c1OC,·,-2,·,·,6,·
CCCN1C2CCCC1CC(NC(=O)c1cc(OC)cc(OC)c1)C2 (stereo not given),-9%,-2,?,?,-1,-110%
O=C(COc1ccc(C(=S)N2CCCC2)cc1)Nc1ccccc1C(F)(F)F,-24%,-11,?,17%,-2,-22%
Cc1ccc(CNC(=O)C2CCN(S(=O)(=O)c3cccs3)CC2)o1,4%,-6,87%,?,-2,5.6µM*
CC(NC(=O)c1ccco1)C(=O)N1CCc2ccccc2C1 (stereo not given),-3%,38,·,?,16,-15%
O=C(CNCCc1ccccc1)Nc1ccc(C(=O)N2CCCCC2)cc1,-7%,73,22%,-18%,28*,2%
SMILES,NS1 function inh,Shiga toxin inh,Pf growth 96h,Pf growth 48h,CHX counter,Sm TGR block
CCc1ccccc1NC(=O)CCC(=O)N1CC(C)Oc2ccc(C)cc21 (stereo not given),·,·,·,·,·,0%
COc1ccc(-c2nc(CS(=O)CC(=O)NCCN3CCCCC3C)c(C)o2)cc1OC (stereo not given),6%,-7,?,-5%,-2,-29%
COc1ccc(C(=O)N(C)c2ccccc2C(=O)NCCc2ccccc2)cc1,4%,-5,?,-14%,2,7%
O=C(CNC(=O)Cc1ccccc1)NCc1cccs1,·,·,56%,1%,·,-10%
CCO[C@H]1OC(C(=O)NC2CC2)=C[C@@H](c2c[nH]c3ccccc23)[C@@H]1CCCO,3%,-6,16%,50%,-2,9%
CCC(CC)NC(=O)CON=C1c2ccccc2-c2ccccc21,0%,-2,13µM*,13µM*,-1,4%
O=C(O)c1nn(CCOc2ccccc2F)c(=O)c2ccccc12,-7%,26,25%,66%,12*,3%
Cc1ccc(C(=O)N2CCN(C)CC2)cc1S(=O)(=O)N1CCCCCC1,8%,-21,2.3µM*,-28%,6,-19%
COc1cccc(NC(=O)C2CCN(c3ncccn3)CC2)c1,-48%,25*,-16%,30%,11*,0%
O=c1cccc2n1CC1CC2CN(Cc2c(F)cccc2Cl)C1 (stereo not given),3%,14,9.3µM*,-14%,-2,0%
C#CCOCCOCCOCCNc1nc(N2CCN(C(=O)[C@H](CCC(=O)O)n3cc(C(N)[C@H](C)CC)nn3)CC2)nc(N2CCN(C(=O)[C@H](Cc3cc4ccccc4[nH]3)n3cc(C(N)[C@H](C)CC)nn3)CC2)n1 (stereo not given in full),-4%,-9,-16%,-11%,2,?
Cc1ccc(-c2nc3ccccc3c(=O)n2-c2cc(C)ccn2)cc1,6%,48,7%,-7%,30*,-1%
O=C(C1CC1)N1CCc2cc(Br)cc(S(=O)(=O)N3CCCCCC3)c21,-84%,4,·,1.7µM*,-1,2%
O=C(CNC(=O)c1ccccc1Cl)OCc1cc(=O)n2ccsc2n1,·,·,·,·,·,6%
CC(CCc1ccccc1)NC(=O)CSc1ccccc1 (stereo not given),-11%,15,13µM*,-19%,12,-2%
NC(=S)N/N=C1\CC(c2ccc3c(c2)OCCO3)Oc2ccc(F)cc21 (stereo not given),1%,-11,12µM*,?,-4,17%
Cc1noc(C)c1-c1ccc2ncnc(NCc3ccccc3C(F)(F)F)c2c1,·,5,·,·,17,·
Fc1ccc(-c2ncc3ccccn23)cc1,0%,33,?,57%,33*,-14%
Cc1cc(O)cc(O)c1C(=O)Cc1cscn1,?,-19,9%[5.75 µM],19%,16,?
CCC(C)NC(=O)NC(=O)CSc1nnc(-c2ccccc2F)n1C1CC1 (stereo not given),5%,-11,-7%,-8%,-4,0%
